# Test results as given in PubChem BioAssay (NCATS).
# Records with an inconclusive call do not appear. Entries that show only a call come without a potency. Activity calls are given as the source filed them. Calls follow the shape of the dose curve; as a rule, active = well fitted cell-killing curve with a large enough effect; inconclusive = small, poorly fitted or top-dose-only effect, or effect the other way; inactive = flat fitted curve, though single readings scatter.
# Experiment: Cell Viability - LYMP2-003 (AID 965);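 also: cells exposed to compounds for 24 h before reading; nearly all actives have a fitted effect of over 50% in size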
# Conditions: LYMP2-003 lymphoblastoid cell viability; series mostly up to 92.2 µM
# Excerpt: NIH Chemical Genomics Center [NCGC]
# NIH Molecular Libraries Screening Centers Network [MLSCN]
# National Institutes of Environmental Health Sciences [NIEHS]
# National Toxicology Program [NTP]
# We have developed a 1536-well cell-based assay for quantitative high throughput screening (qHTS) against a number of cell lines to determine in vitro cytotoxicity of small molecules. This particular assay uses a human lymphoblastoid cell line (LYMP2-003) purchased from Coriell Institute for Medical Research.
# NCGC Assay Protocol Summary:
# The CellTiter-Glo luminescent cell viability assay (Promega) is a homogeneous method to measure the number of viable cells in culture. The end point readout of this assay is based on quantitation of intracellular ATP, an indicator of metabolic activity, using the luciferase reaction. Luciferase catalyzes the oxidation of beetle Luciferin to oxyluciferin and light in the presence of ATP. The luminescent signal is proportional to amount of ATP present.
# Using the CellTiter-Glo luminescent cell viability assay, the amount of cellular ATP was measured in the lymphoblastoid cell line with complete culture medium following compound treatment for 24 hours. The assay was performed in opaque white Kalypsys 1536-well plates. In the screen, tetraoctylammonium bromide was used as positive control. Library compounds were measured for their ability to cause acute toxicity in the cell line, as reflected by a decrease in intracellular ATP levels, in a concentration-dependent manner. […] AC50 values were determined from concentration-response data modeled with the standard Hill equation.
# qHTS protocol for CellTiter Glo lymphoblastoid cellular assay
# [Step] [Parameter] [Value] [Description]
# 1. Reagent; 5 uL; 2500 lymphoblastoid cells/well
# 2. Time; 5 hr; 37 C incubation
# 4. Controls; 23 nL; Tetraoctylammonium bromide 6.4pM to 92 uM
# 5. Time; 24 hr; 37 C incubation
# 6. Reagent; 5 uL; CellTiter Glo reagent
# 7. Time; 30 min; Room Temperature
# 8. Detection; Luminescence; Viewlux plate reader
# Keywords: cell viability, cytotoxicity, lymphoblastoid cell line, luminescence, NTPHTS, NTPHTS_NCGC, NIEHS, DSSTox, MLSMR, MLSCN, NIH Roadmap, qHTS, NCGC
row,Structure (SMILES),Potency
1,CCC#N,inactive
2,Cc1ccc(N)cc1N,inactive
3,O=C(Cl)OCc1ccccc1,inactive
4,CCCCCCCCCCCCCl,inactive
5,CCN(CC)CCO,inactive
6,CCCCC(CC)COC(=O)c1ccc(C(=O)OCC(CC)CCCC)c(C(=O)OCC(CC)CCCC)c1 (stereo not given),inactive
7,CCN(CC)N=O,inactive
8,CC(C)Br,inactive
9,CCCCOC(=O)c1ccccc1N,inactive
10,O=S(=O)(O)F,inactive
11,[N-]=[N+]=[N-],inactive
12,CC(=O)[O-].CC(=O)[O-].CC(=O)[O-].[Cr+3],inactive
13,COC(=O)Nc1cccc(OC(=O)Nc2cccc(C)c2)c1,inactive
14,CCNCC,inactive
15,O=[N+]([O-])c1ccccc1-c1ccccc1,inactive
16,NC1CCC(CC2CCC(N)CC2)CC1 (stereo not given),inactive
17,COC(C)(C)C,inactive
18,OCCBr,inactive
19,O=C(O)CBr,inactive
20,Nc1ccc(-c2ccccc2)cc1,inactive

row,Structure (SMILES),Potency
1,CC(Cl)(Cl)Cl,inactive
2,FC(Cl)(Cl)Cl,inactive
3,Cl/C=C/CCl,inactive
4,c1ccc(C2CO2)cc1 (stereo not given),inactive
5,Cc1cc(C)cc(OP(=O)(Oc2cc(C)cc(C)c2)Oc2cc(C)cc(C)c2)c1,inactive
6,ClCC(Cl)CCl,inactive
7,N#C/C(N)=C(/N)C#N,inactive
8,COc1c(C(C)(C)C)cc([N+](=O)[O-])c(C)c1[N+](=O)[O-],inactive
9,CN(C)C(=O)Nc1cccc(C(F)(F)F)c1,inactive
10,C=CC(=O)OC,inactive
11,Nc1ccc([N+](=O)[O-])cc1[N+](=O)[O-],inactive
12,O=[N+]([O-])c1ccc(Cl)c(Cl)c1Cl,inactive
13,O=[N+]([O-])c1ccc(Cl)cc1,inactive
14,CC(C)(C)OOC(=O)c1ccccc1,inactive
15,O=C(Cl)c1ccccc1F,inactive
16,CCOP(=S)(OCC)SCCSCC,inactive
17,S=C1NCCN1,inactive
18,CC(=O)NNc1ccccc1,inactive
19,C(CCOCC1CO1)COCC1CO1 (stereo not given),inactive
20,C=CCBr,inactive
